A short description of assay [1]: qHTS assay for small molecule agonists of the p53 signaling pathway (AID 651631; calls by dose curve; also: nearly all actives have a fitted effect of over 15% in size; also: potency is read from the fitted curve at half-maximal effect). An outline of the steps: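 HCT-116 cells carrying a stable p53 response element–beta-lactamase reporter were plated, rested 5 h at 37 °C, then exposed to compound in DMSO for 16 h at 37 °C; reporter activity was read as FRET substrate fluorescence after 2 h at room temperature.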
On the technique in general: In qHTS, concentration-response curves come from the screen itself.

Assay [2] in a line: qHTS assay for small molecules that induce genotoxicity in human embryonic kidney cells expressing luciferase-tagged ATAD5 (AID 651632). Also: nearly all actives have a fitted effect of over 15% in size. The method in brief:
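Luminescence read-out: after 16 hr compound exposure at 37C, ATAD5-luciferase HEK293T cells received Amplite, 30 min RT, then CCD imaging. A rise in signal marks genotoxic stress.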

Assay [3] can be described thus: qHTS assay for small molecule agonists of the p53 signaling pathway - cell viability (AID 651633; calls by dose curve; also: nearly all actives have a fitted effect of over 30% in size; also: potency is read from the fitted curve at half-maximal effect). The method in brief: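 p53RE-bla cells, seeded at 4,000 per well and rested 5 h at 37 C/5% CO2, received compounds in DMSO for 16 h at 37 C. CellTiter-Glo was then added, and luminescence was read after 30 min at room temperature to gauge cytotoxicity.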
Assay [4] in a line: qHTS assay for small molecules that induce genotoxicity in human embryonic kidney cells expressing luciferase-tagged ATAD5 - cell viability (AID 651634; calls by dose curve; also: nearly all actives have a fitted effect of over 25% in size; also: potency is read from the fitted curve at half-maximal effect). The method in brief:
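HEK293T ATAD5-luc cells, 2,000/well; compound 15.5 hr, 37C/5% CO2; CellTiter-Fluor 30 min, 37C; fluorescence read.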

A short description of assay [5]: qHTS assay for small molecule disruptors of the mitochondrial membrane potential - cell viability (AID 720634; calls by dose curve;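 also: human HepG2 liver cancer cells; nearly all actives have a fitted effect of over 20% in size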). An outline of the steps: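 Luminescence from CellTiter-Glo (ATP content) gave viability in HepG2 cells, read in the same wells as the MMP dye assay after 1 hr compound exposure at 37 C.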
Assay [6] in a line: qHTS assay for small molecule disruptors of the mitochondrial membrane potential (AID 720635). Also: potency is read from the fitted curve at half-maximal effect. An outline of the steps:
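HepG2 cells (2,000/well) attached overnight at 37C, then took compound for 1 hr at 37C, 5% CO2. Mito-MPS dye was added for 30 min; fluorescence was read at 490/535 nm (monomers) and 540/590 nm (aggregates).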

Assay [7] in a line: qHTS assay to test for compound auto fluorescence at 590 nm (red) in HepG2 cells (AID 720674). An outline of the steps:
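Intrinsic compound fluorescence in the red window (Ex/Em 540/590 nm) is measured in attached HepG2 cells exposed for 1 hr, DMSO vehicle as baseline, benchmarked to Rose Bengal sodium.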

Assay [8] can be described thus: qHTS assay to test for compound auto fluorescence at 535 nm (green) in HepG2 cells (AID 720675).
The nature of assay [9]: qHTS assay to test for compound auto fluorescence at 460 nm (blue) in HEK293 cells (AID 720678). The method in brief:
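Measured: blue fluorescence (Ex 405/Em 460 nm) of compound-treated HEK293 cells, incubated overnight at 37C with 5% CO2 and scaled to triamterene equivalents.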

Assay [10] in a line: qHTS assay to test for compound auto fluorescence at 590 nm (red) in HEK293 cells (AID 720679). An outline of the steps:
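Using HEK293 cells at 2,000 per well, the screen added 23 nL of each compound after cell attachment and incubated overnight (37C, 5% CO2). The plate reader then captured red-label fluorescence, Ex/Em 540/590nm.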

Assay [11] in a line: qHTS assay to test for compound auto fluorescence at 535 nm (green) in HEK293 cells (AID 720680).
Assay [12] is described as follows: qHTS assay to test for compound auto fluorescence at 460 nm (blue) in HEK293 cell free culture (AID 720681). The method in brief:
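Test compounds were pinned into cell-free culture medium (DMEM with 10% FBS) and fluorescence was read directly at Ex/Em 405/460 nm. Signals were expressed as fluorescence equivalents of triamterene, with DMSO vehicle as control.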

Assay [13] is described as follows: qHTS assay to test for compound auto fluorescence at 535 nm (green) in HEK293 cell free culture (AID 720682). An outline of the steps:
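Read-out: 485/535 nm fluorescence intensity, calibrated against fluorescein. Medium only (DMEM + 10% FBS, no cells); test compound or DMSO vehicle added by pintool before plate reading.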

Assay [14] is described as follows: qHTS assay to test for compound auto fluorescence at 590 nm (red) in HEK293 cell free culture (AID 720683). The method in brief:
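Tox21 10K library compounds were pinned into cell-free DMEM with 10% FBS and fluorescence was read at excitation 540 nm. Activity is expressed as Rose Bengal sodium equivalency.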

A short description of assay [15]: qHTS assay to test for compound auto fluorescence at 590 nm (red) in HepG2 cell free culture (AID 720684). The method in brief: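 Readout: intrinsic compound fluorescence at 590 nm emission after 540 nm excitation, scaled to Rose Bengal sodium. Matrix was cell-free MEM with 10% FBS; DMSO vehicle wells served as control.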
A short description of assay [16]: qHTS assay to test for compound auto fluorescence at 460 nm (blue) in HepG2 cell free culture (AID 720685). The method in brief:
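Cell-free plates of MEM plus 10% FBS received 23 nL compound or DMSO vehicle; blue-channel (405/460 nm) intensity scored against triamterene as reference fluorophore.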

Assay [17] in a line: qHTS assay to test for compound auto fluorescence at 535 nm (green) in HepG2 cell free culture (AID 720686).
Assay [18] can be described thus: qHTS assay to test for compound auto fluorescence at 460 nm (blue) in HepG2 cells (AID 720687). The method in brief: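 Cells (2,000/well in MEM with 10% FBS) attached overnight at 37 C, then were exposed to compound or DMSO for 1 hr at 37 C, 5% CO2. Fluorescence read at Ex/Em 405/460 nm, expressed as triamterene-equivalent signal.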
In assay [19] the target is Glucocorticoid receptor (Homo sapiens) (UniProt P04150). The assay is described as follows: qHTS assay to identify small molecule agonists of the glucocorticoid receptor (GR) signaling pathway (AID 720691; active = well fitted activation curve with a large enough effect in the signal ratio in the repeat runs, not every such curve was filed as active; the % refers to the signal ratio). The note with it: GR-bla HeLa, beta-lactamase reporter ratio, 18 h; activation: at 62.4 µM (top of the series). An outline of the steps:
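HeLa GR-bla reporter line; cells pre-incubated 4 h, compound in DMSO 18 h at 37 C; LiveBLAzer B/G FRET substrate 2 h RT; fluorescence intensity read-out.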

The values below come from PubChem BioAssay (Tox21).

Records with an inconclusive call do not appear. The source made the active and inactive calls. Unless noted, calls follow the shape of the dose curve; as a rule, active = well fitted curve in the direction sought with a large enough effect in the repeat runs; inconclusive = weak or mixed curves; inactive = no such curve, though single readings can be large; an effect the other way counts as inactive or inconclusive.

Glucocorticoid receptor (Homo sapiens), sequence (P04150 whole entry, looked up): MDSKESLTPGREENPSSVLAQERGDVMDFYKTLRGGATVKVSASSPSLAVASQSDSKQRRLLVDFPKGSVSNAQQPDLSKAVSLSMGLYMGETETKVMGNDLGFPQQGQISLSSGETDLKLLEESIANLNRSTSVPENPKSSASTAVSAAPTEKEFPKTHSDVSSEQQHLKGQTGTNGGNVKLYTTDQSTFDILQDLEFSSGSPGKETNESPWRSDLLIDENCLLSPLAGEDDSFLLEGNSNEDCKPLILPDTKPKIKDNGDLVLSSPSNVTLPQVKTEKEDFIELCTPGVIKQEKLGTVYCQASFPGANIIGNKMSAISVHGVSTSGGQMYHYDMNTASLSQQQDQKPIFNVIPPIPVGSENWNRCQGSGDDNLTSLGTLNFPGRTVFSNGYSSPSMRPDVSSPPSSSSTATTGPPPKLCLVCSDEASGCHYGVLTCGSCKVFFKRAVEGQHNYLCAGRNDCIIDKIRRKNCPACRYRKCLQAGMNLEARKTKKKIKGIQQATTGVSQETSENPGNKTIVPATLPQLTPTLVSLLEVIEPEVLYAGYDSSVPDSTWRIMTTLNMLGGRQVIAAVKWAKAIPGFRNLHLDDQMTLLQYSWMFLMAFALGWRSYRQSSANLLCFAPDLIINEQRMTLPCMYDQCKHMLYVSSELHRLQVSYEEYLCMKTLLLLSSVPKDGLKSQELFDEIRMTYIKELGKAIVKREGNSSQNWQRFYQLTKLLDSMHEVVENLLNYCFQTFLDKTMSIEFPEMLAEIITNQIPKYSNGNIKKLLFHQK

Regarding `O=C(O)CCCC/C=C(\c1ccccc1)c1cccnc1`, the Potency entry in assay [1], in assay [2], in assay [3], in [4], in [5] and in assay [6] was “inactive” in each case. Besides, the Potency entry in assay [8], in assay [9], in assay [12], in assay [16], in assay [17] and in assay [18] was “inactive” in each case. Besides, the call in assay [7], in assay [10], in assay [11], in assay [13], in [14] and in assay [15] was inactive.
Turning to `CC[C@H]1OC(=O)C[C@@H](O)[C@H](C)[C@@H](O[C@@H]2O[C@H](C)[C@@H](O[C@H]3C[C@@](C)(O)[C@@H](O)[C@H](C)O3)[C@H](N(C)C)[C@H]2O)[C@@H](CC=O)C[C@@H](C)C(=O)/C=C/C(C)=C/[C@@H]1CO[C@@H]1O[C@H](C)[C@@H](O)[C@@H](OC)[C@H]1OC`, the Potency result in assay [1], in assay [2], in assay [3], in [4], in [5] and in assay [6] was “inactive” throughout. For the same compound, the Potency result in [8], in [9], in [12], in [16], in assay [17] and in assay [18] was “inactive” each time. For the same compound, the compound was classed as inactive in assay [7], in [10], in assay [11], in [13], in assay [14] and in assay [15].
For `C[C@]12O[C@H](C[C@]1(O)CO)n1c3ccccc3c3c4c(c5c6ccccc6n2c5c31)CNC4=O`, the Potency in [1] is 0.075 µM (active); in assay [3] it was 0.944 µM (active); in [4], 4.73 µM (active); in assay [6], 3.76 µM (active). For the same compound, the Potency entry in assay [2], in [5], in assay [8], in assay [9], in assay [12] and in assay [16] was “inactive” each time. For the same compound, the Potency result in assay [17] and in assay [18] was “inactive” in each case. The compound was classed as inactive in assay [7], in [10], in assay [11], in [13], in assay [14] and in assay [15].
With `COc1ccc(/C=N/NC(=O)c2ccncc2)c(C(=O)O)c1OC`, the Potency result in assay [1], in assay [2], in [3], in assay [4], in [5] and in assay [6] was “inactive” in each case. The Potency result in assay [8], in assay [9], in assay [12], in assay [16], in [17] and in assay [18] was “inactive” throughout. Further, the Potency result in assay [19] was “inactive”. Further, the compound was called inactive in [7], in assay [10], in assay [11], in assay [13], in [14] and in assay [15].
Consider `CCCCCCCCCCCC[n+]1ccc2ccccc2c1`, for which the Potency is 26.6 µM (active) in [1], 29.8 µM (active) in assay [3], 7.5 µM (active) in assay [4] and 2.98 µM (active) in [6]. Moreover, the Potency entry in [2], in [5], in assay [8], in [9], in [12] and in assay [16] was “inactive” in each case. Moreover, the Potency result in [17] and in assay [18] was “inactive” in each case. Further, the compound was classed as inactive in assay [7], in assay [10], in [11], in [13], in assay [14] and in [15].
For the compound `N#Cc1c(N(CC(=O)O)CC(=O)O)sc(C(=O)O)c1CC(=O)O`, the Potency result in assay [1], in assay [2], in assay [3], in [4], in [5] and in assay [6] was “inactive” throughout. Further, the Potency result in [8], in assay [9], in assay [12], in [16], in assay [17] and in assay [18] was “inactive” each time. Moreover, the compound was called inactive in assay [7], in [10], in assay [11], in assay [13], in [14] and in [15].
